Data taken from PubChem BioAssay AID488896 (Broad Institute, 2010).
Out of some 320,000 compounds screened, about 3,100 (0.97%) were called active.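 Rule for the calls: active = mean replicate inhibition of at least 70% and a set share of replicates each scoring 70 or more; inconclusive = meets just one of the two criteria; inactive = fails both criteria.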 The entries come from a sample that favours actives as a whole.

Target: Scavenger receptor class B member 1 (Mus musculus) (UniProt Q61009)
Assay: inhibitors of SR-BI mediated HDL lipid uptake, primary screen, ldlA[mSR-BI] cells, fluorescence, single point (AID 488896);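 note: 0% = median of neutral control wells and 100% = median of positive control wells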
Conditions: ldlA[mSR-BI] CHO cells, DiI-HDL uptake fluorescence, 3 h; at 12.5 µM; stronger effect = higher value

Sequence of Scavenger receptor class B member 1 (Mus musculus) (Q61009 whole entry, looked up): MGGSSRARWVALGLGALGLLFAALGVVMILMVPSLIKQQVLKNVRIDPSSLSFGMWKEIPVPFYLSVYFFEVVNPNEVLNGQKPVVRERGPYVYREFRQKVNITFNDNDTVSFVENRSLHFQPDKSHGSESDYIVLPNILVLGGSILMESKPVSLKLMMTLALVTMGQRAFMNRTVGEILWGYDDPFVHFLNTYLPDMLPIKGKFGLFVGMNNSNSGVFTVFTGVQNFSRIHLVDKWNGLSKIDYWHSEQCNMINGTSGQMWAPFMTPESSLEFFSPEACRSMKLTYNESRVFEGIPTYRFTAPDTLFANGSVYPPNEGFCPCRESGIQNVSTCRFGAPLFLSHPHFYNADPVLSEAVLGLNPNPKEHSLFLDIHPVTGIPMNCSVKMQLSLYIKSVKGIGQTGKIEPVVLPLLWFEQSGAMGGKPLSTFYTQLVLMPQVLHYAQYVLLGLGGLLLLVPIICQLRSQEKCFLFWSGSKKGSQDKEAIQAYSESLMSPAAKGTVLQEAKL

SMILES | inhibition
COc1ccc(CNC2CCCCC2)cc1 | -32.1% (inactive)
CN(C(=O)c1ccccn1)c1nnc(-c2ccccn2)s1 | -7.4% (inactive)
COc1ccc2nc(NC(=O)c3ccc(Br)s3)sc2c1 | 55.7% (inactive)
O=C1c2ccccc2C(=O)N1CCCCCCN1C(=O)c2ccccc2C1=O | 7.39% (inactive)
Cc1c(Cl)c([N+](=O)[O-])nn1Cc1ccc(C(=O)N/N=C\c2cc(Cl)ccc2O)o1 | 129% (active)
CN1CCOC1c1ccc(C2OCCN2C)cc1 (centres undefined) | -6.99% (inactive)
CCOC(=O)c1ccc(NC(=S)N2CCCC2)cc1 | -10.4% (inactive)
CCOc1cc(NC(=S)NCc2ccco2)c(OCC)cc1NC(=O)c1ccco1 | 43.4% (inactive)
CCCN(C(=O)COC(=O)CNS(=O)(=O)c1ccc(NC(C)=O)cc1)C1CCS(=O)(=O)C1 (centres undefined) | -1.04% (inactive)
O=C(Nc1cccc(NC(=O)N2CCN(c3ccccc3)CC2)c1)N1CCN(c2ccccc2)CC1 | 86% (active)
COC[C@@H]1NS(=O)(=O)c2ccc(Br)cc2O[C@H]1c1ccccc1 | 5.43% (inactive)
CC(=O)OC1CCC2C3CCC4=C(CC(F)C(=O)C4)C3CCC12C (centres undefined) | 3.99% (inactive)
FC(F)(F)c1ccc(-c2cccc3c2C2CC3CCN2Cc2ccccc2)cc1 (centres undefined) | -20.1% (inactive)
COc1cccc2c1C(=O)c1c(O)c3c(c(O)c1C2=O)CC(O)(C(C)=NNC(=O)c1ccc(Cl)c(Cl)c1)CC3OC1CC(N)C(O)C(C)O1 (centres undefined) | 33.2% (inactive)
CCC(C(=O)OCC(=O)Nc1ccccc1-c1ccccc1)c1ccccc1 (centres undefined) | -4.74% (inactive)
CCOc1ccc(Nc2nc(Cl)nc(N3CCN(c4ccc(OC)cc4)CC3)n2)cc1 | 73.8% (active)
COc1ccc2cc(C(=O)NCC3CCCO3)[nH]c2c1 (centres undefined) | -25.3% (inactive)
COc1ccc(/C=C2\SC(=N)N(c3ccc(F)cc3)C2=O)cc1 | 13.3% (inactive)
COc1ccc(C(=O)N(C)Cc2ccc(OC)c(OC)c2OC)cc1S(=O)(=O)N1CCOCC1 | -8.86% (inactive)
COc1ccc(-c2nn(-c3ccccc3)cc2/C=N/Nc2ccccn2)cc1OC | 50.1% (inactive)
O=C(NN=Cc1ccccc1O)NN=Cc1ccccc1O | 79.8% (active)
CSc1ncnc2c1ncn2CC(=O)C1CCC2C3CCC4=CC(=O)CCC4(C)C3CCC12C (centres undefined) | -12.4% (inactive)
CCCCN1C(=O)/C(=C/C=C2/C=Cc3ccccc3N2CC)SC1=S | 146% (active)

SMILES | inhibition
COc1ccc(/C(C)=N\NC(=O)c2ccc(-c3ccccc3)cc2)c(F)c1 | 67.1% (inactive)
Cc1cc(OCCCC(=O)Nc2cc(S(=O)(=O)N3CCOCC3)ccc2N2CCOCC2)ccc1Cl | 17.2% (inactive)
Oc1c(CN2CCOCC2)ccc(CN2CCOCC2)c1O | 0.438% (inactive)
COc1ccc(CC(=O)NC(C)c2ccc(Cl)c(Cl)c2)cc1S(=O)(=O)N1CCOCC1 (centres undefined) | 4.63% (inactive)
COc1ccc(/C=N/N=C2/C(=O)Nc3ccccc32)cc1O | -2.91% (inactive)
CN(CCNC(=O)c1cc2c(-c3ccccc3F)nn(C)c2s1)C1CCCCC1 | 42% (inactive)
CCC(=O)Nc1ccc(S(=O)(=O)NCC2CCCO2)cc1 (centres undefined) | 16.2% (inactive)
CC1CCCC(NC(=O)c2cc(S(=O)(=O)N3CCCCC3)ccc2Cl)C1C (centres undefined) | 11.2% (inactive)
O=S(=O)(O)c1cc2onnc2c2ccccc12 | -15.5% (inactive)
O=C(Nc1ccccc1)Oc1cccc2cccnc12 | -13.2% (inactive)
O=C(Nc1ccc(F)cc1)N1CCN(c2ccc(F)cc2)CC1 | -29.4% (inactive)
COc1ccc(Cn2cc(CN3CCS(=O)(=O)N(Cc4ccc(-c5cccc(Cl)c5)cc4)C(C)C3=O)nn2)cc1 (centres undefined) | 34.7% (inactive)
COc1ccc(/C=C/C2=CC(C)(C)NC(=S)N2)c(OC)c1 | 78.2% (active)
CCOc1ccc(C(=O)Nc2ccc(S(=O)(=O)NCC3CCCO3)cc2)cc1OCC (centres undefined) | 82.5% (active)
Nc1cc(=O)n(Cc2ccccc2)c(=O)n1Cc1ccccc1 | 0.22% (inactive)
C/C(=N\NC(=O)c1ccoc1C)c1ccccc1O | 95.2% (active)
O=C(NN=Cc1ccccc1)c1ccccc1 | -4.39% (inactive)
Cn1c(N)cc(=O)n(C)c1=S | -17.8% (inactive)
CCOc1ccc(NC(=O)Nc2cc(C)ccc2OC)cc1 | 10.4% (inactive)
Cc1ccccc1OCC(=O)Nc1ccc(S(=O)(=O)N2CCOCC2)cc1 | -12.4% (inactive)
Cc1ccc(Nc2nc(N3CCOCC3)nc(N3CCOCC3)n2)cc1Cl | 55% (inactive)
Cc1c(Cl)c([N+](=O)[O-])nn1CCCC(=O)Nc1cc(Cl)ccc1Cl | -14.8% (inactive)
COc1ccc(C)cc1Nc1nc(C)nc2c1oc1ccccc12 | -8.2% (inactive)

SMILES | inhibition
O=C(Nc1ccc(C(F)(F)F)cc1)c1cccc(-n2cnnn2)c1 | 9.16% (inactive)
CCCCN1CC(CO)Oc2cccc(F)c2S1(=O)=O (centres undefined) | -10.7% (inactive)
c1ccc(-c2c[nH]c(-c3ccccc3)c2)cc1 | 9.83% (inactive)
COc1ccc(CCNC(=O)c2ccc(NC(=O)CC3SC(N4CCCCC4)=NC3=O)cc2)cc1OC (centres undefined) | 66.6% (inactive)
COc1cccc(CC(=NO)c2cccc(OC)c2)c1 | 2.96% (inactive)
CCCCN(C)CCC(=O)Nc1ccc(Cl)cc1 | -5.92% (inactive)
Nc1ccc2c(c1)C(O)c1ccc(Cl)cc1-2 (centres undefined) | -14.5% (inactive)
O=C(Nc1c(Br)cc2c(c1Br)Cc1ccccc1-2)C(F)(F)F | 23.8% (inactive)
COc1cccc(C(=O)Nc2cc3c(cc2Br)OCCCO3)c1 | 83.6% (active)
CC(C)CN(C(=O)COC(=O)c1ccc(Cl)c(N)c1)c1c(N)n(Cc2ccccc2)c(=O)[nH]c1=O | 21.7% (inactive)
O=C(CSc1nc2ccccc2[nH]1)N/N=C/C=C\c1ccccc1[N+](=O)[O-] | 4.51% (inactive)
Cc1ccc(S(=O)(=O)c2cc3c(=O)n4cccc(C)c4nc3n(CCc3ccccc3)c2=N)cc1C | -25.8% (inactive)
COc1ccccc1C(=O)c1ccccc1C(=O)c1ccccc1 | 6.29% (inactive)
COC(=O)C1=CN(c2ccc(F)c(F)c2)C=C(C(=O)OC)C1c1ccc([N+](=O)[O-])cc1 | 71.8% (active)
O=C(O)C1C2C=CC(O2)C1C(=O)Nc1ccccn1 (centres undefined) | -12.6% (inactive)
COc1ccc(-n2c(SCC(=O)NCc3ccco3)nnc2-c2c[nH]c3ccccc23)cc1 | 71.4% (active)
Cn1c(=O)[nH]c2c(c(C(=O)O)nn2C)c1=O | -13.4% (inactive)
COc1cc(NC(=O)c2ccc3c(c2)OCO3)ccc1NC(=O)c1cccs1 | 58.8% (inactive)
CC(=O)c1ccc(NC(=O)Nc2ccc([N+](=O)[O-])cc2C)cc1 | 26.8% (inactive)
Cc1nc2ccccc2c(C(=O)O)c1-c1ccccn1 | -15.2% (inactive)
COC(=O)CCc1sc(Nc2ccc(Br)cc2)nc1-c1ccc(OC)cc1 | 87.4% (active)
NC(=O)C1(Nc2ccccc2Cl)CCCC1 | -5.33% (inactive)
Cc1c[n+]([O-])ccc1[N+](=O)[O-] | 4.11% (inactive)

SMILES | inhibition
C=CCCC(=O)N1C[C@H]2CON(C)[C@H]2C[C@H]1c1cccc(Nc2ccccc2)c1 | 2.33% (inactive)
COc1ccc2c(c1)C(c1cccs1)=NNC(c1cccnc1)=N2 | -13.8% (inactive)
O=C(CN1CCC(NC(=O)Nc2ccccc2)CC1)Nc1cccc([N+](=O)[O-])c1 | 30.9% (inactive)
Cc1ccc(S(=O)(=O)N2CCN(C(=O)COC(=O)c3c(C)cc(C)cc3C)CC2)c(C)c1 | 20.4% (inactive)
CCn1c2ccccc2c2cc(NC(=O)COC(=O)c3ccccc3Br)ccc21 | -7.34% (inactive)
Cc1cccc(C)c1OC(=O)CSc1nnc(-c2ccccc2)o1 | -9.02% (inactive)
CC(C)(C)OC(=O)N(Cc1ccccc1)Cc1ccc(OCc2cccc(NC(=O)c3ccccc3)c2)cc1 | 30.4% (inactive)
CC1=CC(C)(C)N(C(=O)CSc2nnc(-c3ccccc3)o2)c2ccc(C)cc21 | 73.5% (active)
COc1ccc(NS(=O)(=O)c2ccc(N3CCOCC3)c(NC(=O)/C=C/C(=O)O)c2)cc1 | -22.2% (inactive)
CC(C)c1ccc(C=NNc2ccc([N+](=O)[O-])cn2)cc1 | -2.92% (inactive)
COc1ccc(C(=O)Nc2nc(-c3ccc(OC)cc3)c(-c3ccc([N+](=O)[O-])cc3)s2)cc1 | 32.2% (inactive)
CC(Nc1ccc([N+](=O)[O-])cc1[N+](=O)[O-])c1ccccc1 (centres undefined) | 21.4% (inactive)
COc1ccc(NC(=O)C2=NNC(=O)CC2)cc1S(=O)(=O)N1CCCCC1 | 12.9% (inactive)
O=C(Cc1ccc(Cl)cc1)c1ccccc1 | 1.95% (inactive)
Cc1cc(C)cc(NC(=O)NC2CCN(CC(=O)Nc3cccc(Cl)c3C)CC2)c1 | 74.4% (active)
C=CCNC(=O)c1sc(SC)cc1-c1ccc(Cl)cc1 | 73.9% (active)
C(=N/Nc1cc(N2CCOCC2)nc(N2CCOCC2)n1)/c1ccccc1 | 76% (active)
CC(C)CN(C(=O)COC(=O)c1ccc2ccccc2c1)c1c(N)n(Cc2ccccc2)c(=O)[nH]c1=O | 27.1% (inactive)
CCCCC(=O)Nc1ccc(C(=O)Nc2cc(C(F)(F)F)ccc2Cl)cc1 | 67.9% (inactive)
Cc1cc(C)cc(OCC(=O)NC(C)c2ccccc2)c1 (centres undefined) | -23.6% (inactive)
